Assay outcomes from PubChem BioAssay.
D2 ag-1 = HTS Assay for Allosteric Agonists of the Human D2 Dopamine Receptor: Primary Screen for Agonists. D(2) dopamine receptor (Homo sapiens), P14416. HEK293 T-REx D2 cells, calcium flux agonist mode. activation, % at 2 µM. hit rate 0.53% among 340,000. AID 485358, 2010;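 active = activation over 3 SD above normal in the single-dose calcium agonist read, cut at about 30% in these data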; also: 0% is about no effect
Target sequence (P14416 whole entry, looked up): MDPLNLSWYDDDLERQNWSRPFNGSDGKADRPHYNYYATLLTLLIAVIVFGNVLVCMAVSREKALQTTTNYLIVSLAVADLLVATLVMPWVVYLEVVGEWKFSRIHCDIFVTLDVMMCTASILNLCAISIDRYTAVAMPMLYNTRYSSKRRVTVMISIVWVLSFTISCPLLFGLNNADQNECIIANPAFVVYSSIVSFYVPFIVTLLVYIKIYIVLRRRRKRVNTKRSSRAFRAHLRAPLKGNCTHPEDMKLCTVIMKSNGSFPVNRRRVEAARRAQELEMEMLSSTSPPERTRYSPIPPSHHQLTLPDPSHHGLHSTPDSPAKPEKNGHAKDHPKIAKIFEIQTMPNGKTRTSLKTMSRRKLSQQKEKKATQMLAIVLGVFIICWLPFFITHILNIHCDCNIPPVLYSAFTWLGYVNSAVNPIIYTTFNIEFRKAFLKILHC
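Agonism scored from kinetic calcium signal (1 read/sec, 180 s) following compound pin transfer, after a 10 s baseline. Cells: HEK293 Trex line expressing inducible D2 receptor coupled to calcium, dye-loaded after overnight culture at 30 C.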
D2 PAM-1 = Beta-Arrestin HTS for Positive Allosteric Modulators of the Human D2 Dopamine Receptor: Potentiators. DiscoveRx D2 beta-arrestin cells, luminescence, 90 min; 100% = 57 uM dopamine signal. AID 624464, 2012. hit rate 0.23% among 360,000. D(2) dopamine receptor (Homo sapiens), P14416. potentiation, % (no concentration beside the values); in the data active = potentiation above about 50%; inconclusive = mostly about 30% to 49%
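D2 cells co-treated with compound plus 50 nM dopamine (EC20) for 90 min at 37 deg C to detect potentiation. Beta-arrestin recruitment was read as enzyme-fragment luminescence after 1 h at ambient temperature. Full response was set by 57 uM dopamine.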
D2 ag-2 = Beta-Arrestin HTS for Positive Allosteric Modulators of the Human D2 Dopamine Receptor: Agonists; hit rate 0.084% among 360,000; AID 624465, 2012; DiscoveRx PathHunter D2 beta-arrestin, luminescence, 90 min; 100% = 57 uM dopamine signal; D(2) dopamine receptor (Homo sapiens), P14416; activation, % (test concentration not listed); in the data active = activation above about 40%; inconclusive = between about 15% and that limit
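DiscoveRx PathHunter D2 beta-arrestin cells (2,100/well) attached overnight, then compound-stimulated 90 min at 37 C in HBSS/10 mM HEPES/0.1% Tween-20 buffer; beta-galactosidase complementation read by luminescence after 1 h at ambient temperature. Dopamine 57 uM final (EC100) as control.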
D2 PAM-2 = HTS Assay for Positive Allosteric Modulators of the Human D2 Dopamine Receptor: Primary Screen for Potentiators. HEK293 T-REx D2, calcium flux, EC20 dopamine potentiation. potentiation, % at 10 µM. hit rate 0.34% among 340,000. AID 485347, 2010;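 active = potentiation over 3 SD above the plate norm, cut at about 30% in these data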; also: 0% is about no effect
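Calcium flux readout, no-wash dye, 1 read/s. Inducible HEK293 Trex D2 line, overnight 30 C. Compound alone 180 s (agonist flags), then EC20 dopamine, another 180 s to score potentiation.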
D2 antagonist = HTS Assay for Allosteric Antagonists of the Human D2 Dopamine Receptor: Primary Screen for Antagonists | D(2) dopamine receptor (Homo sapiens), P14416 | AID 485344, 2010 | HEK293 TREx D2 cells, calcium flux, dopamine EC80 | inhibition, % at 10 µM | hit rate 2% among 340,000; in the data active = inhibition above about 30%; inactive = below that, where a call was filed; also: 0% is about no effect
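Read-out: kinetic calcium fluorescence (1 cycle/s) in inducible HEK293 T-REx D2 cells after an EC80 dopamine addition that followed 180 s compound preincubation. Loss of the dopamine response indicates antagonism.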
D3 ag = qHTS of D3 Dopamine Receptor Agonist: D3 Dopamine Receptor B-arrestin Agonist Confirmatory Assay; shares compounds with D2 ag-1; DiscoveRx D3 beta-arrestin cells, luminescence, 90 min; Potency, µM (top dose mostly 76.9 µM), inactives show top-dose activation, hits mostly activators; hit rate 4% among 2,300;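 also: potency is read from the fitted curve at half-maximal effect; 100% = dopamine control response; nearly all actives have a fitted effect of over 70% in size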
D2 ag-3 = qHTS of D3 Dopamine Receptor Agonist: D2 Dopamine Receptor B-arrestin Agonist Counterscreen | shares compounds with D2 ag-1 | DiscoveRx PathHunter D2 beta-arrestin, luminescence, 90 min; response scale: percent relative to full dopamine signal | Potency, µM (doses to about 76.9 µM), without a hit: top-dose activation, usual class: activators | hit rate 5.9% among 2,300; also: potency is read from the fitted curve at half-maximal effect; % of control where 0% means no effect; nearly all actives have a fitted effect of over 70% in size
An asterisk follows results filed as active; ? = inconclusive; nt = not tested or not shown. Most compounds without a hit are left out; they make up all but 2.4% or so of the library. Unless noted, calls follow the shape of the dose curve; as a rule, active = well fitted activation curve with a large enough effect; inconclusive = small, poorly fitted or top-dose-only effect; inactive = flat fitted curve, though single readings scatter.

SMILES	D2 ag-1	D2 PAM-1	D2 ag-2	D2 PAM-2	D2 antagonist	D3 ag	D2 ag-3
Nc1nc(CN2CCN(c3ccccc3)CC2)nc(Nc2ccc(Cl)cc2)n1	64*	?	43*	-24	77*	?	18µM*
CC1(c2ccccc2Cl)NC(=O)N(CC(=O)Nc2ccc(N3CCOCC3)cc2)C1=O (stereo unspecified)	nt	0	0	nt	nt	nt	nt
Nc1nc(C(=O)N2CCOCC2)nn1C(=O)c1ccc(Cl)cc1	0	0	0	6	23	-12%	-10%
CN1CCN(C(CNC(=O)C(=O)Nc2ccc(Cl)cc2)c2cccnc2)CC1 (stereo unspecified)	0	nt	nt	-10	nt	nt	nt
CCC(NC(C)C)C(O)c1ccc(O)c2[nH]c(=O)ccc12 (stereo unspecified)	27	-5	4	0	-11	?	21%
CC(=O)c1cc2c(O)c(O)ccc2o1	1	13	7	-7	2	?	8%
Cc1ccc(NC(=O)C(C)Sc2nc3c(c(=O)[nH]2)CCCC3)cc1Cl (stereo unspecified)	-1	nt	nt	-8	nt	nt	nt
CCOC(=O)N1CCN(Cc2ccc3c(c2)OCO3)CC1	86*	?	53*	-31	81*	13%	5µM*
CCCNC(=O)C(Cc1ccc(Cl)cc1)NC(=O)c1ccc(C#N)cc1 (stereo unspecified)	0	-1	-9	1	2	-2%	-4%
CCOc1ccc(NC(=O)CCN2CCN(C)CC2)cc1	0	-6	3	18	-13	nt	nt
Cc1ccc(C(CC(=O)NCC2(c3ccccc3)CCCC2)c2ccccc2)c(O)c1 (stereo unspecified)	-1	nt	nt	-1	nt	nt	nt
Cc1ccc(N=Cc2c(O)c3ccccc3n(C)c2=O)cc1	1	-4	2	0	12	nt	nt
COC(=O)c1cc2c(ccn2-c2ccc(F)cc2)n1CC(C)C	0	-5	-3	12	15	nt	nt
CCOC(=O)c1cccc(NC(=O)c2cnccn2)c1	nt	-6	-4	1	nt	-12%	-3%
CCC[C@H]1CN(Cc2cccnc2)C(=O)[C@@H]1CC(=O)Nc1ccc(Br)cc1	nt	nt	0	nt	nt	nt	nt
COC1CCN(Cc2c(C(=O)N3CCN(C4CCCCC4)CC3)nc3ccccn23)CC1	59*	-7	-1	-21	-8	0%	-7%
Oc1ccc(Cl)cc1C=NCCc1ccccc1	43*	-7	10	-16	24	?	17%
CSCCC(NC(=O)c1ccc(Cl)cc1)C(=O)OCC(=O)N1CCCC1=O (stereo unspecified)	1	2	-1	-11	1	nt	nt
CCOC(=O)c1cnc2c(Cl)cc(Cl)cc2c1Nc1ccccc1OC	0	nt	nt	-3	nt	nt	nt
COc1ccc(C)cc1NC(=O)C(Sc1nnc(-c2cccs2)o1)c1ccccc1 (stereo unspecified)	-1	-7	-2	8	13	-15%	-3%
CCN(c1cccc(C)c1)S(=O)(=O)c1ccc2c(c1)CCN2C(C)=O	-1	-36	-1	-15	2	nt	nt
CCC(=NCCc1ccccc1)C1=C(O)CCC1=O	49*	2	-4	-17	-5	3%	2%
COc1ccc(C2C3=C(CC(C)(C)CC3=O)Nc3c2c(=O)n(C)c(=O)n3C)cc1OC (stereo unspecified)	0	-21	0	2	8	nt	nt
Fc1ccc(NC(=S)N2CCCC(c3ccccc3)=N2)cc1	26	5	-4	3	-2	-6%	22%
N#CCC(=O)Nc1ccc(C(=O)OCC(=O)C23CC4CC(CC(C4)C2)C3)cc1	1	-2	-4	12	0	nt	nt
SMILES	D2 ag-1	D2 PAM-1	D2 ag-2	D2 PAM-2	D2 antagonist	D3 ag	D2 ag-3
COCC(=O)Nc1nnc(-c2ccc(C(C)(C)C)cc2)s1	2	-10	-10	7	-2	16%	0%
N#C/C(=C\c1ccc(-c2ccccc2C(=O)O)o1)c1nc2ccccc2[nH]1	8	2	-9	5	-17	3%	-3%
Cn1c(SCC2CCCO2)nnc1-c1ccncc1 (stereo unspecified)	0	4	1	5	7	nt	nt
CCCNC(=O)Cn1nc(C)c2c(C)n(-c3ccccc3)nc2c1=O	-1	nt	nt	14	nt	nt	nt
Cc1cc(C)c(NC(=O)c2sc3nc4c(cc3c2N)C(=O)CC(C)(C)C4)c(C)c1	44*	-7	1	-10	5	-5%	1%
CC(C)CCN1C(Nc2ccccc2)=NC[C@@H]1CC(C)C	0	-9	-4	-24	-1	nt	nt
CCOC(=O)C1CCN(CC(=O)Nc2c(C(=O)OC)[nH]c3cccc(Cl)c23)CC1	26	-15	1	-9	14	9%	5%
COc1ccc(CN(C)C(=O)C2CSC3(C)CCC(=O)N23)cc1 (stereo unspecified)	0	10	-2	-2	8	nt	nt
CCCN1CCc2c(sc(NC(=S)NC(=O)c3ccccc3)c2C#N)C1	77*	17	14	-15	78*	7%	13%
O=C(NCc1ccco1)c1sc(=S)n2c1[nH]c(=O)c1ccccc12	10	-8	-4	4	6	-14%	-8%
Cc1ccc(NC(=O)COc2ccccc2)c(NC(=O)c2ccccc2C)c1	nt	-6	-3	nt	nt	nt	nt
COc1ccc(CN(C(=O)/C=C/C(=O)c2ccc(OC)cc2O)C(C(=O)NC2CCCCC2)c2ccncc2)cc1 (stereo unspecified)	35*	-2	0	-27	1	-9%	-4%
Cn1c(=O)c2cc(C(=O)NCCCN3CCN(c4ccc(F)cc4)CC3)sc2c2ccccc21	11	nt	nt	-23	nt	nt	nt
O=C(c1[nH]nc2c1CCc1ccccc1-2)N1CCN(Cc2ccc3c(c2)OCO3)CC1	0	-23	?	-15	71*	2%	?
Cc1ccc(C(=O)NC2CC3CCCC(C2)N3Cc2ccccc2)cc1 (stereo unspecified)	1	-34	-1	-29	4	nt	nt
CCCNC(=O)C1(C)CCN(C(=O)/C=C/c2ccccc2)C1 (stereo unspecified)	nt	-1	1	nt	nt	nt	nt
O=C(CN1CCN(c2ccccn2)CC1)N1CC(O)CO1 (stereo unspecified)	29	0	7	-13	12	21%	6%
COc1cc2c(cc1OC)C(=Cc1ccc(N(C)C)cc1)C=C2	nt	-10	-5	nt	nt	nt	nt
